The values that follow come from a collection of fitness landscapes (doi:10.1016/j.celrep.2020.107928).

B1: Caulobacter ParB omega fusion; a variant is named by its letters at X, in order, B8GW30 (parent)
chain: MESVVVGEPGMSEGRRGLGRGLSALLGEVDAAPAQAPGEQLGGSREAPIEILQRNPDQPRRTFREEDLEDLSNSIREKGVLQPILVRPSPDTAGEYQIVAGERAWRAAQRAGLKTVPIMVRELDDLAVLEIGIIENVQRADLNVLEEALSYKVLMEKFERTQENIAQTIGKSXSHVANXMRLLXLPDEVQSYLVSGELTAXHARAIAAAADPVALAKQIIEGGLSVRETEALARKAPNLSAGKSKGGRPPRVKDTDTQALESDLSSVLGLDVSIDHRGSTGTLTITYATLEQLDDLCNRLTRGI

Whole data set: some 81,000 sequences, median “one-hybrid fitness for binding parS DNA” near -0.17, cut for the highest 2% near 0.51. The full list was thinned out, with the highest values kept by preference.

Variants of B1 are the subject of this assay. The assay can be described thus: one-hybrid fitness for binding parS DNA (scaled: cognate 1, non-cognate 0); higher = stronger binding. The following applies: with parS DNA site. The essentials: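 Fitness here means the log change in variant-to-wild-type read ratio between plasmids sequenced before and after selection. That scale was set so cognate equals 1 and non-cognate equals 0. The selection was a bacterial one-hybrid screen of Caulobacter ParB libraries, four specificity codons randomised, in E. coli USO carrying a HIS3 reporter with the site 19 bp from the promoter, grown 48 hours at 37°C on M9-minus-histidine with 0.1 mM IPTG and 5 mM 3-AT.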
In the case of RHKC, the “one-hybrid fitness for binding parS DNA” value worked out at 0.858.
The figure for RHKQ is at most 0.2; for RHVQ it is at most 0.2.
RHVR: the “one-hybrid fitness for binding parS DNA” value is at most 0.2.
SHAT: the “one-hybrid fitness for binding parS DNA” value is at most 0.2.
Take DRYP: the “one-hybrid fitness for binding parS DNA” value was at most 0.2.
As for IQCS, the figure is at most 0.2; as for TYDM, at most 0.2.
As for RGKD, the figure is at most 0.2; as for RGVP, at most 0.2; as for RGKN, 0.369.
For RGVN, the “one-hybrid fitness for binding parS DNA” value was at most 0.2.
As for RGVS, the figure is 0.516; as for RGVT, 0.33.
On to RGKY, for which the “one-hybrid fitness for binding parS DNA” value stood at 0.436.
The figure for RGKS is 0.927; for RGKT it is 0.712.
In the case of LSNY, the “one-hybrid fitness for binding parS DNA” value was at most 0.2.
The figure for WVRY is at most 0.2.
As for MIPI, the figure is at most 0.2; as for GELY, at most 0.2.
As for GYSK, the figure is at most 0.2; as for QACE, at most 0.2; as for NCKN, at most 0.2.
In the case of VNAS, the “one-hybrid fitness for binding parS DNA” value is at most 0.2.
Regarding RRKA, the “one-hybrid fitness for binding parS DNA” value came to 0.532.
As for NRKA, the figure is at most 0.2; as for NRVA, at most 0.2; as for DRKA, at most 0.2.
With RRVA, the “one-hybrid fitness for binding parS DNA” value came out at 0.78.
For the variant YMAC, the “one-hybrid fitness for binding parS DNA” value is at most 0.2.
The figure for EHCS is at most 0.2; for RYLR it is at most 0.2.
On to RYHY, for which the “one-hybrid fitness for binding parS DNA” value was 0.423.
As for RYQN, the figure is 0.318.
As to RYHC, the “one-hybrid fitness for binding parS DNA” value turned out to be 0.949.
Turning to RYQC, the “one-hybrid fitness for binding parS DNA” value was 0.898.
As to RYSF, the “one-hybrid fitness for binding parS DNA” value was at most 0.2.
As for RYSC, the figure is 0.929.
Take RYLK: the “one-hybrid fitness for binding parS DNA” value is at most 0.2.
In the case of RYQP, the “one-hybrid fitness for binding parS DNA” value was at most 0.2.
As for RYHR, the figure is at most 0.2.
As for RYSK, the “one-hybrid fitness for binding parS DNA” value was at most 0.2.
As for RYLC, the figure is 0.955; as for SLCV, at most 0.2.
As for CHLH, the figure is at most 0.2.
The figure for CAHG is at most 0.2; for MLWF it is 0.204; for KWCS it is at most 0.2.
VPGF: the “one-hybrid fitness for binding parS DNA” value was at most 0.2.
With PGPY, the “one-hybrid fitness for binding parS DNA” value was at most 0.2.
The figure for ELLG is at most 0.2; for NRNN it is at most 0.2; for TSHR it is at most 0.2.
On to SYEV, for which the “one-hybrid fitness for binding parS DNA” value was at most 0.2.
As for RYRC, the “one-hybrid fitness for binding parS DNA” value worked out at 0.798.
With RYRK, the “one-hybrid fitness for binding parS DNA” value was at most 0.2.
As for RYCR, the figure is at most 0.2; as for RYYQ, at most 0.2.
For RYWR, the “one-hybrid fitness for binding parS DNA” value was at most 0.2.
In the case of RYWC, the “one-hybrid fitness for binding parS DNA” value was 0.887.
As for RYCF, the figure is at most 0.2.
RYWF: the “one-hybrid fitness for binding parS DNA” value is 0.258.
For the variant RYRM, the “one-hybrid fitness for binding parS DNA” value is 0.328.
As for RYCC, the figure is 0.903.
As for RYYC, the figure is 0.975; as for RYYR, at most 0.2.
As to QPAG, the “one-hybrid fitness for binding parS DNA” value is at most 0.2.
The figure for WKQT is at most 0.2.
The figure for SDLQ is at most 0.2; for CPED it is at most 0.2; for GWLY it is at most 0.2.
In the case of RYGP, the “one-hybrid fitness for binding parS DNA” value is at most 0.2.
Turning to RYGC, the “one-hybrid fitness for binding parS DNA” value turned out to be 0.914.
As for RYGH, the figure is at most 0.2; as for DNPV, at most 0.2.
As to RFCG, the “one-hybrid fitness for binding parS DNA” value stood at 0.895.
For the variant DFHG, the “one-hybrid fitness for binding parS DNA” value is at most 0.2.
As for NFRG, the figure is at most 0.2; as for RFYG, 0.899; as for DFRG, at most 0.2.
As for NFYG, the figure is at most 0.2.
Take RFRG: the “one-hybrid fitness for binding parS DNA” value was determined as 0.992.
With RFHG, the “one-hybrid fitness for binding parS DNA” value was determined as 0.974.
The figure for SFCG is at most 0.2.
Consider DFYG, for which the “one-hybrid fitness for binding parS DNA” value is at most 0.2.
The figure for NFHG is at most 0.2; for NFCG it is at most 0.2; for QYLK it is at most 0.2.
The figure for ALTP is at most 0.2; for ELKN it is at most 0.2; for VNHC it is at most 0.2.
For DHWC, the “one-hybrid fitness for binding parS DNA” value was at most 0.2.
As for FRFT, the figure is at most 0.2; as for TDKR, at most 0.2; as for FTYC, at most 0.2.
The figure for QQPP is at most 0.2.
For the variant WLFI, the “one-hybrid fitness for binding parS DNA” value is at most 0.2.
The figure for AEPL is at most 0.2; for RFLH it is 0.217; for RFGG it is 0.918.
For DFLG, the “one-hybrid fitness for binding parS DNA” value is at most 0.2.
The figure for RFLG is 0.891; for NFGG it is at most 0.2; for RFGD it is at most 0.2.
Take QKFT: the “one-hybrid fitness for binding parS DNA” value was at most 0.2.
The figure for TIPM is at most 0.2.
Regarding RRFA, the “one-hybrid fitness for binding parS DNA” value was 0.806.
As to NRFA, the “one-hybrid fitness for binding parS DNA” value is at most 0.2.
As for NRAA, the “one-hybrid fitness for binding parS DNA” value was at most 0.2.
The figure for DRFA is at most 0.2; for DRAA it is at most 0.2; for RRAA it is 0.724.
The figure for RAFI is at most 0.2; for DPVD it is at most 0.2.
RHKD: the “one-hybrid fitness for binding parS DNA” value is at most 0.2.
As for RHVH, the figure is at most 0.2; as for RHVP, at most 0.2; as for RHKH, 0.248.
As for RHVG, the figure is 0.847; as for RHKG, 0.879.
The figure for QEEC is at most 0.2; for PYTA it is at most 0.2; for QTGF it is at most 0.2.
For RWLF, the “one-hybrid fitness for binding parS DNA” value was at most 0.2.
Turning to RWNP, the “one-hybrid fitness for binding parS DNA” value is at most 0.2.
As for RWHP, the figure is at most 0.2.
For RWLG, the “one-hybrid fitness for binding parS DNA” value was 0.685.
As to RWRQ, the “one-hybrid fitness for binding parS DNA” value is at most 0.2.
The figure for RWNN is 0.355; for RWRY it is 0.494; for RWHH it is at most 0.2.
The figure for RWNG is 0.797.
The figure for RWLY is 0.266.
In the case of RWRG, the “one-hybrid fitness for binding parS DNA” value is 0.881.
Take RWHG: the “one-hybrid fitness for binding parS DNA” value was 0.754.
Consider DKAC, for which the “one-hybrid fitness for binding parS DNA” value is at most 0.2.
Take PMRT: the “one-hybrid fitness for binding parS DNA” value was at most 0.2.
As for CRCT, the figure is at most 0.2; as for TSLF, at most 0.2.
For MEYL, the “one-hybrid fitness for binding parS DNA” value was at most 0.2.
On to QCLV, for which the “one-hybrid fitness for binding parS DNA” value is at most 0.2.
As for EWYS, the figure is at most 0.2; as for RWSG, 0.769.
The figure for RWIF is at most 0.2; for RWYG it is 0.714.
Consider RWGF, for which the “one-hybrid fitness for binding parS DNA” value was at most 0.2.
As to RWYF, the “one-hybrid fitness for binding parS DNA” value is at most 0.2.
The figure for RWGG is 0.63.
The figure for RWYM is at most 0.2.
For RWGM, the “one-hybrid fitness for binding parS DNA” value is at most 0.2.
Consider RWSR, for which the “one-hybrid fitness for binding parS DNA” value is at most 0.2.
As for RWPG, the figure is 0.406.
As for RWIG, the figure is 0.569; as for RWSQ, at most 0.2.
